Reference: PubChem BioAssay AID1159580 (chemical genetic matrix, 2015)
Where “and” joins values, the source holds several entries; their conditions need not be identical. Equal entries are not always repeated. In all, about 5,500 compounds went through this assay and about 2,000 (36%) were called active. About 18% were inconclusive and are not listed. Rule as the data show it: active = normalized growth mostly below about 0.91 (no sharp cut-off); inconclusive = no clear call, values can overlap the other calls; inactive = mostly above about 0.92. This is one part of the list.

Experiment: chemical genetic growth profiling, strain panel (AID 1159580);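 also: tested at 20 µM; growth read once vehicle control cultures reached saturation at 30 °C; 1 = growth at the plate median or of vehicle wells; lower values mean less growth of the strain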
Settings: S. cerevisiae deletion strains, growth OD

Measured: normalized growth

CCCCOC(=O)c1ccccc1C(=O)OCCCC
inactive: locus YAL013W, strain DEP1, hits give low values 0.988 | locus YAL021C, strain ccr4, hits give low values 0.979 | locus YAL026C, strain drs2, hits give low values 0.989 | locus YAL030W, strain snc1, hits give low values 0.979 | locus YBL061C, strain skt5, hits give low values 0.986 | locus YBR009C, strain hhf1, hits give low values 0.968 | locus YBR021W, strain FUR4, hits give low values 0.955 | locus YBR023C, strain chs3, hits give low values 0.98 | locus YBR171W, strain sec66, hits give low values 0.959 | locus YBR229C, strain ROT2, hits give low values 0.981 | locus YBR231C, strain swc5, hits give low values 0.983 | locus YBR279W, strain paf1, hits give low values 0.994 | locus YCL011C, strain gbp2, hits give low values 0.979 | locus YCL016C, strain dcc1, hits give low values 0.985 | locus YCL029C, strain bik1, hits give low values 0.976 | locus YCL061C, strain MRC1, hits give low values 0.984 | locus YCL069W, strain vba3, hits give low values 0.985 | locus YCR088W, strain abp1, hits give low values 0.98 | locus YDL005C, strain med2, hits give low values 0.97 | locus YDL035C, strain GPR1, hits give low values 0.986 | locus YDL040C, strain nat1, hits give low values 0.985 | locus YDL074C, strain BRE1, hits give low values 0.984 | locus YDL101C, strain DUN1, hits give low values 0.986 | locus YDL134C, strain PPH21, hits give low values 0.988 | locus YDL185W, strain tfp1, hits give low values 0.961 | locus YDL192W, strain arf1, hits give low values 0.983 | locus YDR001C, strain nth1, hits give low values 0.984 | locus YDR069C, strain doa4, hits give low values 0.983 | locus YDR101C, strain arx1, hits give low values 0.984 | locus YDR137W, strain rgp1, hits give low values 0.905 | locus YDR150W, strain NUM1, hits give low values 0.989 | locus YDR159W, strain sac3, hits give low values 0.993 | locus YDR162C, strain NBP2, hits give low values 0.976 | locus YDR195W, strain ref2 1.07 | locus YDR297W, strain sur2, hits give low values 0.984 | locus YDR318W, strain mcm21, hits give low values 0.979 | locus YDR334W, strain swr1, hits give low values 0.991 | locus YDR335W, strain msn5, hits give low values 0.992 | locus YDR388W, hits give low values 0.961 | locus YDR392W, strain spt3, hits give low values 0.941 | locus YDR502C, strain sam2, hits give low values 0.977 | locus YEL003W, strain gim4, hits give low values 0.987 | locus YEL037C, strain rad23, hits give low values 0.992 | locus YEL061C, strain CIN8 (second series), hits give low values 0.989 | locus YEL061C, strain CIN8, hits give low values 0.992 | locus YER015W, strain faa2, hits give low values 0.986 | locus YER016W, strain bim1, hits give low values 0.986 | locus YER110C, hits give low values 0.974 | locus YER111C, strain swi4, hits give low values 0.999 | locus YER155C, strain BEM2 (second series), hits give low values 0.968 | locus YER155C, strain BEM2, hits give low values 0.98 | locus YER167W, strain BCK2, hits give low values 0.981 | locus YFR010W, strain ubp6, hits give low values 0.998 | locus YGL078C, strain dbp3, hits give low values 0.982 | locus YGL086W, strain mad1, hits give low values 0.98 | locus YGL167C, strain pmr1, hits give low values 0.957 | locus YGL173C, strain kem1, hits give low values 0.98 | locus YGL227W, strain vid30, hits give low values 0.984 | locus YGL240W, strain doc1, hits give low values 0.973 | locus YGL248W, strain PDE1, hits give low values 0.976 | locus YGL253W, strain hxk2, hits give low values 0.987 | locus YGR078C, strain PAC10, hits give low values 0.981 | locus YGR135W, strain pre9, hits give low values 0.988 | locus YGR229C, strain SMI1, hits give low values 0.948 | locus YGR252W, strain gcn5, hits give low values 0.992 | locus YHR013C, strain ard1, hits give low values 1.03 | locus YHR027C, strain rpn1, hits give low values 0.987 | locus YHR030C, strain SLT2, hits give low values 0.969 | locus YHR079C, strain IRE1 (second series), hits give low values 0.972 | locus YHR079C, strain IRE1, hits give low values 0.962 | locus YHR094C, strain hxt1, hits give low values 0.973 | locus YHR129C, strain ARP1, hits give low values 0.996 | locus YHR142W, strain chs7, hits give low values 0.944 | locus YHR200W, strain rpn10, hits give low values 0.985 | locus YIL066C, strain RNR3, hits give low values 0.972 | locus YIL073C, strain SPO22, hits give low values 0.867 | locus YIL125W, strain kgd1, hits give low values 0.988 | locus YIR030C, strain dcg1, hits give low values 0.978 | locus YJL092W, strain hpr5, hits give low values 0.98 | locus YJL095W, strain BCK1 (second series), hits give low values 0.985 | locus YJL095W, strain BCK1, hits give low values 0.979 and 0.96 | locus YJL115W, strain asf1, hits give low values 0.988 | locus YJL129C, strain trk1, hits give low values 0.886 | locus YJL134W, strain LCB3, hits give low values 0.984 | locus YJL154C, strain vps35, hits give low values 0.985 | locus YJL164C, strain tpk1, hits give low values 0.961 | locus YJL166W, strain qcr8, hits give low values 0.974 | locus YJL168C, strain set2, hits give low values 0.985 | locus YJL187C, strain SWE1 (second series), hits give low values 0.968 | locus YJL187C, strain SWE1, hits give low values 0.983 | locus YJR043C, strain POL32, hits give low values 0.982
